Antigen binding call data for 106 variants are collected here from the emibetuzumab library of Makowski et al. (2022).

This is one part of the list. How many sequences the whole screen found active is unknown.

B1: VH:VL chains; a variant is named by its letters at X, in order (parent)
chain 1: QVQLVQSGAEVKKPGASVKVSCKASGYTFTDYXMHWVRQAPGQGLEWMGXVNPNXXXTTYNQKFEGRVTMTTDTSTSTAYMELRSLRSDDTAVYYCARXNXLDXWGQGTTVTVSS
chain 2: DIQMTQSPSSLSASVGDRVTITCSVSSSVSSIYLHWYQQKPGKAPKLLIYSTSNLASGVPSRFSGSGSGTDFTLTISSLQPEDFATYYCQVYSGYPLTFGGGTKVEIK

In the assay the parent is B1. Nature of the assay: yeast display scFab, FACS + sequencing. The settings on record: with MET. Summed up: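 A yeast surface library of scFab variants carrying heavy-chain CDR mutations went through two magnetic enrichment rounds on Protein A beads coated with HGFR-Fc, then FACS. For sorting, cells were labelled for 3 h at room temperature with 1 nM HGFR-Fc and anti-Myc in PBSB containing 1% milk, and the top 50% of antigen-positive cells were gated. Input and round-3 sorted populations were deep sequenced in two replicates. A sequence was called an antigen binder if it appeared in both antigen-positive samples and a non-binder if it appeared only in the input.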
Regarding YRGRSFGV, the antigen binding call is listed as “binds”. For YRRRTAAV, the antigen binding call is listed as “binds”. Turning to YRGRTAGV, the antigen binding call is given as “binds”.

Regarding YRGRGFGV, the antigen binding call is listed as “binds”. With YRGRSFAV, the antigen binding call is listed as “no binding”.

For YAGRTAGV, the antigen binding call is “no binding”.

SEARNDGA: the antigen binding call was “no binding”. On to DAGGDAGD, for which the antigen binding call is “no binding”. For VTRGADAA the value was “no binding”; for AARADDSV, “no binding”; for YRTRGSLY, “binds”.

As for YRTRGSGY, the antigen binding call is given as “binds”. For YATEDDWV the value was “no binding”; for VETGNAVY, “no binding”. The same measure for SEARSDLY: “no binding”. For FAEGSYAF the value was “no binding”. Turning to VGAEDDVA, the antigen binding call was “no binding”.

As to SGETGDSV, the antigen binding call was “no binding”.

For the variant FRGRGSAA, the antigen binding call is listed as “binds”. For FRGRSSAA the value was “binds”; for VTGRGDVA, “no binding”. As to DKEGGSGV, the antigen binding call is given as “no binding”. Regarding DREEGAGV, the antigen binding call was “no binding”. Consider YREGGSGV, for which the antigen binding call is “binds”.

On to YREGGAGV, for which the antigen binding call was “binds”.

In the case of VEKEGDWY, the antigen binding call was “no binding”. Regarding SAREGDLA, the antigen binding call is recorded as “no binding”. In the case of VRAGGSAD, the antigen binding call was “binds”. With VTAGDSAD, the antigen binding call was “no binding”. VRAKGSAD: the antigen binding call is listed as “binds”. For VEEEGSAD the value was “no binding”; for VAGTGSAD, “no binding”; for VARETDVA, “no binding”. As for VKTGGSWA, the antigen binding call was “no binding”. Take DEGRGSWA: the antigen binding call is “no binding”. Regarding VKGRGAWA, the antigen binding call is listed as “binds”. For VKGRGSWA the value was “binds”. On to VKGRGDAA, for which the antigen binding call is “no binding”. With VKGRGFAA, the antigen binding call is recorded as “no binding”. For VTRGADGV the value was “no binding”; for VAGGDFGV, “no binding”; for SAGTGSWD, “no binding”.

Regarding FRGKGASD, the antigen binding call was “binds”. For FRGKGSWD, the antigen binding call is “binds”. The same measure for SKKRGSWD: “binds”; for SKKTGSVD: “no binding”; for SKGKGSWD: “binds”.

Consider VEAGDDWV, for which the antigen binding call is “no binding”.

In the case of SGRGNDGV, the antigen binding call is listed as “no binding”.

For the variant DTGGDDWF, the antigen binding call is “no binding”. For the variant DAGGGDAV, the antigen binding call was “no binding”. With YAGTGFVD, the antigen binding call is recorded as “no binding”.

For the variant FRGTGFVD, the antigen binding call is “binds”. Turning to FKGKGSWD, the antigen binding call is “binds”. In the case of FAGTGSWD, the antigen binding call was “no binding”.

For the variant FRGTSFGD chain 1 T58I, the antigen binding call was “no binding”. Consider FRGKGAWD, for which the antigen binding call was “binds”. Regarding YKGKGSWD, the antigen binding call was “binds”. For AAGGNAWS chain 1 G66S, the antigen binding call is reported as “no binding”.

Turning to FRGKGAVD, the antigen binding call was “binds”. Take DGGKGAVD: the antigen binding call was “no binding”. For DKGGSDVA the value was “no binding”.

Take YKGGSSAA: the antigen binding call was “binds”. For DKGEGAAA the value was “no binding”. For the variant DKGGSAVV, the antigen binding call was “no binding”.

Consider YKGGSAAA, for which the antigen binding call is reported as “binds”. For FKGGSSAA the value was “no binding”; for YKGRSAAA, “binds”. On to DEGGTDVF, for which the antigen binding call was “no binding”. As for DGGKNDWV, the antigen binding call is “no binding”. The same measure for DAGGASSS: “no binding”; for YTERNFGV: “no binding”; for FRGGGSGF: “binds”.

Consider FRAGGSLF, for which the antigen binding call is given as “binds”. The same measure for FRGADSGF chain 1 R98K: “no binding”; for DRAGDSGF: “no binding”. The same measure for FRGRGSGF: “binds”; for FRARSSGF: “binds”; for FTARSAGF: “no binding”. For FRGRDFLF, the antigen binding call is “no binding”. In the case of DGGKNSVD, the antigen binding call is on record as “no binding”.

As for VEGGGFSV, the antigen binding call is on record as “no binding”. For VEAGDDAV the value was “no binding”; for ATAGSDGV, “no binding”. DAARGDGA: the antigen binding call is recorded as “no binding”.

Turning to VKGRSDVY, the antigen binding call is “no binding”. With FRKRGSVF, the antigen binding call is recorded as “binds”. FRGRGALF: the antigen binding call was “binds”. For the variant FRGRGSVF, the antigen binding call was “binds”.

Take FRGRGSLF: the antigen binding call is listed as “binds”. In the case of ARAAGDVF, the antigen binding call is listed as “no binding”. As to YRGGSSGY, the antigen binding call is listed as “binds”. In the case of YRGAGSGY, the antigen binding call is “binds”.

As to YRGAGSGD, the antigen binding call is “binds”. Take YRGAGSGS: the antigen binding call is “binds”. The same measure for AERRDDGA: “no binding”; for VAGGGAGV: “no binding”; for YAGGDDSA: “no binding”. The same measure for VTTKSFGV: “no binding”; for YRGAGAVS: “binds”; for ARGAGYGS: “no binding”. Take YRGAGAGS: the antigen binding call was “binds”. For YRGAGAVY the value was “binds”; for YAGAGAVY, “no binding”; for YRGAGYGS, “no binding”. For YRGAGAWS the value was “binds”.
